Measured values published in PubChem BioAssay (EPA / NIEHS).
Results filed as inconclusive are left out. Activity calls are given as the source filed them. How the source made its calls: active means hit-call score of the fitted dose curve at least 0.9, where 1 is the maximum; inconclusive means response in the unintended direction; inactive means score below 0.9.

What follows are compounds tested on xenobiotic metabolism (CYP1A2), CYP1A2 (gene 1544) (assay: CLD_CYP1A2_48hr: CellzDirect (CLD) Gene Expression Assay for xenobiotic metabolism (CYP1A2) at 48 hours (AID 2283703)).
How it was run: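 Cytotoxicity was flagged yes/no from morphology, while CYP1A2 transcript induction was detected by qNPA chemiluminescence after a 48-hour exposure. Human primary hepatocyte cultures from separate donors received fresh dosing solutions daily over two days, with 0.2% DMSO as vehicle and baseline.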

Row | Structure (SMILES) | outcome | AC50
1 | C#CCN1C(=O)COc2cc(F)c(N3C(=O)C4=C(CCCC4)C3=O)cc21 | inactive | –
2 | COC(=O)c1ccccc1S(=O)(=O)NC(=O)N(C)c1nc(C)nc(OC)n1 | inactive | –
3 | CC1(C)C(C=C(Cl)Cl)C1C(=O)OC(C#N)c1ccc(F)c(Oc2ccccc2)c1 (stereo not given) | inactive | –
4 | COc1nn(CSP(=S)(OC)OC)c(=O)s1 | – | 3.97 µM (active)

Each compound was assayed on Broad substrate specificity ATP-binding cassette transporter ABCG2 (Homo sapiens) (UniProt Q9UNQ0) (assay: CLD_ABCG2_48hr: CellzDirect (CLD) Gene Expression Assay for ABC Transporter (ABCG2) at 48 hours (AID 2283704);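 on AC50: potency for induction of ABCG2 mRNA above the DMSO baseline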).
Sequence of Broad substrate specificity ATP-binding cassette transporter ABCG2 (Homo sapiens) (Q9UNQ0 whole entry, looked up): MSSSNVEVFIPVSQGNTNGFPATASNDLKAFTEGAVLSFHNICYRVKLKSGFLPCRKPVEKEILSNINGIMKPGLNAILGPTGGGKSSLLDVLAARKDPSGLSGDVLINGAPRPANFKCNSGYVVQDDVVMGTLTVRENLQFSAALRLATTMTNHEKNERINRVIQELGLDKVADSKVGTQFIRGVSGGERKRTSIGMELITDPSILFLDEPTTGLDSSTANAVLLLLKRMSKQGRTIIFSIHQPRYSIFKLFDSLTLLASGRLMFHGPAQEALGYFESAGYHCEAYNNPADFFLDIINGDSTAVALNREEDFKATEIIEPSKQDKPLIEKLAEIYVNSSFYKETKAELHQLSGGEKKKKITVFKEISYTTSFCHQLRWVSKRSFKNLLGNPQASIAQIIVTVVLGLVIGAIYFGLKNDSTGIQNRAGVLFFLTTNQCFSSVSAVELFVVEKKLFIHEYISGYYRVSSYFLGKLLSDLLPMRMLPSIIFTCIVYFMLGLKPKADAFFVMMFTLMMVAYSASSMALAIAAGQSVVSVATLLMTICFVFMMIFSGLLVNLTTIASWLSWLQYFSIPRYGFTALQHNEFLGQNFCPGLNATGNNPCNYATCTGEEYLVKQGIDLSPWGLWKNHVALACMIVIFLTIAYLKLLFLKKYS
How it was run: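 ABCG2 transcript measured at 48 h by quantitative nuclease protection (chemiluminescent) and fitted for increase relative to 0.2% DMSO. Hepatocyte cultures from separate donors got fresh compound daily over two days; morphology annotated cytotoxicity.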

Row | Structure (SMILES) | outcome | AC50
5 | COP(=S)(OC)Oc1ccc([N+](=O)[O-])cc1 | inactive | –
6 | CCC(C)Nc1c([N+](=O)[O-])cc(C(C)(C)C)cc1[N+](=O)[O-] (stereo not given) | inactive | –
7 | CN1CSC(=S)N(C)C1 | inactive | –
8 | C[C@H]1[C@H](c2ccc(Cl)cc2)SC(=O)N1C(=O)NC1CCCCC1 | – | 34.8 µM (active)
9 | CCCN(CCOc1c(Cl)cc(Cl)cc1Cl)C(=O)n1ccnc1 | – | 35.4 µM (active)
10 | CCOC1Oc2ccc(OS(C)(=O)=O)cc2C1(C)C (stereo not given) | inactive | –
11 | O=C(Nc1ccccc1)Nc1cnns1 | inactive | –
12 | CCC(C)(C)C(=O)OC1=C(c2ccc(Cl)cc2Cl)C(=O)OC12CCCCC2 | inactive | –
13 | C#CCN1C(=O)COc2cc(F)c(N3C(=O)C4=C(CCCC4)C3=O)cc21 | inactive | –
14 | Clc1ccccc1-c1nnc(-c2ccccc2Cl)nn1 | inactive | –
15 | Oc1ccc(Cl)cc1Cc1ccccc1 | inactive | –
16 | ClC1C(Cl)C(Cl)C(Cl)C(Cl)C1Cl (stereo not given) | inactive | –
17 | COC(=O)c1ccccc1CS(=O)(=O)NC(=O)Nc1nc(OC)cc(OC)n1 | inactive | –
18 | [2H]C1([2H])[n+]2ccccc2-c2cccc[n+]2C1([2H])[2H] | inactive | –
19 | CCOc1nc(NC)nc(NC(=O)NS(=O)(=O)c2ccccc2C(=O)OC)n1 | inactive | –
20 | O=S1OCC2C(CO1)C1(Cl)C(Cl)=C(Cl)C2(Cl)C1(Cl)Cl (stereo not given) | inactive | –
21 | CC(C)(C)C(O)C(Oc1ccc(Cl)cc1)n1cncn1 (stereo not given) | inactive | –
22 | COc1cc(OC)nc(NC(=O)NS(=O)(=O)c2cc(NC=O)ccc2C(=O)N(C)C)n1 | inactive | –
23 | CC(C)(C)C(O)/C(=C\c1ccc(Cl)cc1Cl)n1cncn1 (stereo not given) | – | 31.5 µM (active)

What follows are compounds tested on xenobiotic metabolism (CYP1A1), CYP1A1 (gene 1543) (assay: CLD_CYP1A1_48hr: CellzDirect (CLD) Gene Expression Assay for xenobiotic metabolism (CYP1A1) at 48 hours (AID 2283705)).
How it was run: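 CYP1A1 transcript measured by quantitative nuclease protection (chemiluminescent) 48 h after two daily treatments of human hepatocyte cultures, versus 0.2% DMSO. Morphology-based cytotoxicity flags accompany data; two donor preparations used.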

Row | Structure (SMILES) | AC50 | outcome
24 | COP(=S)(OC)Oc1ccc([N+](=O)[O-])cc1 | 12.2 µM (active) | –
25 | CCC(C)Nc1c([N+](=O)[O-])cc(C(C)(C)C)cc1[N+](=O)[O-] (stereo not given) | 3.77 µM (active) | –
26 | CN1CSC(=S)N(C)C1 | – | inactive
27 | C[C@H]1[C@H](c2ccc(Cl)cc2)SC(=O)N1C(=O)NC1CCCCC1 | 34 µM (active) | –
28 | COP(=S)(OC)Oc1ccc(SC)c(C)c1 | 33.4 µM (active) | –
29 | CCCN(CCOc1c(Cl)cc(Cl)cc1Cl)C(=O)n1ccnc1 | 0.458 µM (active) | –
30 | CCOC1Oc2ccc(OS(C)(=O)=O)cc2C1(C)C (stereo not given) | – | inactive
31 | O=C(Nc1ccccc1)Nc1cnns1 | 20 µM (active) | –
32 | CCC(C)(C)C(=O)OC1=C(c2ccc(Cl)cc2Cl)C(=O)OC12CCCCC2 | – | inactive
33 | C#CCN1C(=O)COc2cc(F)c(N3C(=O)C4=C(CCCC4)C3=O)cc21 | – | inactive
34 | Clc1ccccc1-c1nnc(-c2ccccc2Cl)nn1 | 9.05 µM (active) | –
35 | COC(=O)c1ccccc1CS(=O)(=O)NC(=O)Nc1nc(OC)cc(OC)n1 | – | inactive
36 | [2H]C1([2H])[n+]2ccccc2-c2cccc[n+]2C1([2H])[2H] | 20 µM (active) | –
37 | CCc1ccc(C(=O)NN(C(=O)c2cc(C)cc(C)c2)C(C)(C)C)cc1 | – | inactive
38 | CCOc1nc(NC)nc(NC(=O)NS(=O)(=O)c2ccccc2C(=O)OC)n1 | 20 µM (active) | –
39 | COC(=O)c1ccccc1S(=O)(=O)NC(=O)N(C)c1nc(C)nc(OC)n1 | – | inactive
40 | CC(C)(C)C(O)C(Oc1ccc(Cl)cc1)n1cncn1 (stereo not given) | 5.32 µM (active) | –
41 | COc1cc(OC)nc(NC(=O)NS(=O)(=O)c2cc(NC=O)ccc2C(=O)N(C)C)n1 | – | inactive
42 | CC1(C)C(C=C(Cl)Cl)C1C(=O)OC(C#N)c1ccc(F)c(Oc2ccccc2)c1 (stereo not given) | – | inactive
43 | COc1nn(CSP(=S)(OC)OC)c(=O)s1 | 11.2 µM (active) | –
44 | CC(C)(C)C(O)/C(=C\c1ccc(Cl)cc1Cl)n1cncn1 (stereo not given) | 20 µM (active) | –
45 | CCCN(CCC)c1c([N+](=O)[O-])cc(C(F)(F)F)cc1[N+](=O)[O-] | 15.3 µM (active) | –
